Data from PubChem BioAssay AID504444 (National Center for Advancing Translational Sciences (NCATS), 2011).
“And” between values parts separate entries of the source, which are not always exact repeats. Equal values may be shown once. The whole screen tested about 360,000 compounds, of which about 7,500 (2.1%) were called active. Inconclusive results (about 20%) are left out. The call rests on the fitted dose curve; in most records, active means well fitted inhibition curve with a large enough effect; inconclusive means small, poorly fitted or top-dose-only effect, or effect the other way; inactive means flat fitted curve, though single readings scatter. What follows is part of a selection rich in actives, with near analogues and random picks from the rest.

Test: Nrf2 qHTS screen for inhibitors; further: nearly all actives have a fitted effect of over 60% in size
Conditions: A549 ARE-Fluc reporter, luciferase luminescence, 18-24 h; series mostly up to 46 µM
Procedure, shortened: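 Nrf2 function is reported as luminescence of an ARE-controlled luciferase in A549 cells. Compounds were tested at several concentrations, and a CellTiter-Fluor read on the same wells flagged cytotoxicity.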
On the % scale 0 is the no-effect control and ±100 the full control effect; potency means the concentration at half of the fitted maximal effect.

Potency, active:
CCC1(C)Cc2c(sc3[nH]c(=S)n(Cc4ccccc4)c(=O)c23)CO1 (stereo not drawn) 16.4 µM, COc1cccc(CNc2nc(C(F)(F)F)nc3ccccc23)c1 23.1 µM, COc1cc(/C=N/NC(=O)Nc2ccccc2)ccc1OCCOc1ccccc1C 14.6 µM, O=[N+]([O-])c1ccccc1S(=O)(=O)Nc1cccc2cccnc12 5.8 µM and 11.6 µM, CC(C)Cn1c(N)c(C(=O)COC(=O)CN2C(=O)C3CC=CCC3C2=O)c(=O)n(C)c1=O (stereo not drawn) 4.61 µM, CC(=O)Nc1ccc(Nc2c3ccccc3nc3ccccc23)cc1 5.8 µM, COc1ccc(C(=O)C[n+]2ccc(N)c(C)c2C)cc1 5.8 µM, CCCOc1ccc(Cc2c(Cl)nc(SC)nc2NC)cc1 2.06 µM, CCn1cc2nc(SCc3cccc(F)c3)n(CCc3ccccc3)c(=O)c2n1 23.1 µM, COc1ccc(CNC(=O)C[C@H]2C[C@H](C(=O)N3CCOCC3)[C@@]3(CCC4CCCC4)c4[nH]c5ccc(Cl)cc5c4CCN3C2=O)cc1OC 13 µM, Cc1ccc(NC(=O)CCCNC(=O)c2ccc(Cl)cc2)cc1S(=O)(=O)N1CCCCC1 16.4 µM, NC(=O)c1sc2nc3c(c(-c4ccccc4)c2c1N)CCC3 9.2 µM, Cc1ccc(NC(=O)C2CCC(C(C)(C)C)CC2)cc1S(=O)(=O)N1CCOCC1 (stereo not drawn) 20.6 µM, CC1=NN(c2ccccc2)C(=O)C1C(=O)c1ccc([N+](=O)[O-])cc1 (stereo not drawn) 25.9 µM, CNC(=O)c1ccsc1NC(=O)c1ccc(S(=O)(=O)N2CCc3ccccc32)cc1 16.4 µM, COc1ccc(C(=O)Oc2cc(/C=N/NS(=O)(=O)c3ccc(C)cc3)ccc2OC)cc1 16.4 µM, COc1cccc(-c2ccc(SCC(=O)N3CCN(c4ccccc4)CC3)nn2)c1 20.6 µM

Potency, inactive:
Cc1cc(C)n2ncc(C(=O)N3CCCC3)c2n1, O=C(Nc1nnc(SCc2ccc(Cl)cc2Cl)s1)C1COc2ccccc2O1 (stereo not drawn), CCOc1ccc(NC(=O)c2cn(C3CCCCC3)c(=O)c3c2c2ccccc2n3C)cc1, COc1ccc(-c2sc3ccc(OC)cc3c2C#Cc2ccccn2)cc1, CCc1ccc(CN(C)Cc2nc(Cc3ccccc3)no2)nc1, COc1cccc(-c2nc(CS(=O)(=O)CC(=O)NCCc3ccc(OC)c(OC)c3)c(C)o2)c1, COc1cc(O)c2c(=O)c3c(O)c(O)ccc3oc2c1OC, COCCN(Cc1ccco1)C(=O)Cn1ncc2c([nH]c3ccccc32)c1=O, O=C(c1ccc(Cl)c(Cl)c1)N1CCCC1, O=C(c1cc2cc(F)ccc2[nH]1)N1CCN(c2ccc(F)cc2)CC1, CN1C(=O)C(CC(=O)Nc2ccccc2)S/C1=N/c1nccs1 (stereo not drawn), O=S(=O)(c1ccc2c(c1)OCCO2)N1CCN(S(=O)(=O)c2cc(F)ccc2F)CC1, COc1ccc(CNC(=O)CS(=O)Cc2nc(-c3cccc(C)c3)oc2C)cc1 (stereo not drawn), COc1ccccc1NC(=O)Nc1nc(CC(=O)Nc2ccccc2F)cs1, Cc1ccc(C)c(Cn2c(C(=O)O)c(CNCc3cccs3)c3ccccc32)c1, CC1CCN(C(=O)c2cccc(S(=O)(=O)N3CCCc4ccccc43)c2)CC1, COc1ccccc1N1CCN(CCCNC(=O)c2cnn(-c3ccccc3Cl)c2C2CCN(C(=O)OC(C)(C)C)CC2)CC1, O=C1C=C(c2cccc(Cl)c2O)C[C@@H](c2ccc(F)cc2)C1, COc1ccc(CCNC(=O)COc2cc(C)cc3oc(=O)c(C)c(C)c23)cc1OC, O=C(Cn1c(-c2cccs2)cc2ccccc21)NCCc1ccc(Cl)cc1, CC(C)(C)OC(=O)C[C@@H]1C/C=C\C[C@@H](CC(=O)N(CCO)Cc2ccccc2)C(=O)N[C@H](Cc2ccccc2)COC1=O, COc1ccc(S(=O)(=O)N/N=C\c2ccc(OC)c(COc3ccc(C)cc3[N+](=O)[O-])c2)cc1, COc1ccc(CCNC(=O)CSc2nnc3ccc(-c4ccncc4)nn23)cc1, COc1cccc(CNc2ncc(-c3ccccc3)n2C)c1, CC(=O)c1ccc(-c2nnc(CCC(=O)N(C)Cc3cnc4ccccn34)o2)s1, NC(=O)c1ncn([C@@H]2O[C@H](CNCc3cnc(N4CCOCC4)s3)[C@@H](O)[C@H]2O)n1, CC(C)(C)S(=O)(=O)N1Cc2cc(CO)cc(CCO)c2[C@H]1CCO, COc1ccc(C(=O)COC(=O)c2ccc([N+](=O)[O-])s2)cc1OC, CC/C(=C\c1ccc(Cl)cc1)c1ccncc1, CCC(C(=O)Nc1cc(OC)ccc1OC)n1c(=O)c(C(F)(F)F)nc2ccccc21 (stereo not drawn), Cc1ccc(NC(=O)CN2C(=O)CC(C)Sc3ccccc32)c(C)c1 (stereo not drawn), Cc1ccccc1OCc1ccc(-c2nc(C#N)c(N3CCCCC3)o2)o1, O=C1[C@@H](c2ccccc2)[C@@H](c2ccccc2)N1c1cccnc1, CCN1C[C@@H]2[C@@H]3C(=O)N(C)C(=O)[C@@H]3[C@](C)(C1=O)N2C(=O)c1ccccc1, COCCCNC(=O)/C=C/c1ccc(OCc2c(F)cccc2Cl)cc1, O=S(=O)(Nc1ccc2nc(N3CCOCC3)sc2c1)c1ccccc1, Cc1ccc(C(=O)NCCNC(=O)c2cnccn2)cc1, COc1cccc(CC(=NO)c2cccc(OC)c2)c1, Cc1cccc(NC(=O)c2nnn(CC(=O)Nc3ccc(C(C)C)cc3)c2N)c1C, COc1ccccc1CNC(=O)c1ccc(-n2c(C)cc3c2CCCC3)cc1, OC(COc1ccccc1)CN1CCN(c2cccc(Cl)c2)CC1 (stereo not drawn), Cc1c(CN2CC[C@@H](N3CCN(c4ccccn4)CC3)[C@H](O)C2)[nH]c2ccc(F)cc12, O=C(N/N=C/c1ccccn1)c1cccnc1, CCn1nnc2cc(C(=O)Nc3ccc(C(=O)OC(C)C)cc3)ccc21, Cc1cccc(NS(=O)(=O)c2ccc(C)c(C(=O)NCc3cccnc3)c2)c1, CC(C)n1ncc2c(C(=O)NCc3ccccc3CN(C)C)cc(C3CC3)nc21, O=C(CCn1c(=O)[nH]c2ccccc2c1=O)NCCCN1CCN(c2cccc(Cl)c2)CC1, CCCS(=O)(=O)N1CCC(n2c(C(F)(F)F)nc3cccnc32)CC1, COc1ccc(CNC(=O)c2ccc(NC(=O)N3CC4CCCN4c4ccccc43)cc2)cc1 (stereo not drawn), CN(C)C(CNC(=O)c1cc2ccccc2o1)c1ccccc1 (stereo not drawn), O=C(c1cncc(Br)c1)N1CCN(c2ccc([N+](=O)[O-])cc2)CC1, Cc1ccc(S(=O)(=O)NC(N)=NCCC[C@@H](NC(=O)CNC(=O)c2ccccc2)C(=O)Nc2cc(C(F)(F)F)ccc2Cl)cc1, CCOC(=O)N1CCc2c(sc3c2c(=O)n(-c2ccc(CC)cc2)c(=O)n3C)C1, COc1ccc(C)cc1S(=O)(=O)N1CCN(S(=O)(=O)c2cc(C(=O)O)ccc2C)CC1, CCc1ccc(OCCCn2c(CCCNC(=O)C3CCCCC3)nc3ccccc32)cc1, O=C(CCCCn1c(=O)c2ccccc2n(CC(=O)Nc2cccc(C(F)(F)F)c2)c1=O)NCc1ccc2c(c1)OCO2, CCCCCCC1(C)NC(c2ccc3c(c2)OCO3)=CC(c2ccccc2O)N1 (stereo not drawn), COc1cc(/C=C(\C#N)c2nc3ccccc3[nH]2)ccc1O, COc1cccc2c1cc1c(=O)n(CC(=O)N3CCN(c4ccccc4)CC3)nc(C)n12, O=C(COc1ccc(Cl)cc1)Nc1ccc(-c2nc3cc(Cl)ccc3o2)c(O)c1, COc1ccccc1CNC(=O)c1ccc(CS(=O)c2ccccc2Cl)o1 (stereo not drawn), Cc1ccc(-c2nn(CCC(=O)Nc3ccc(OC(F)(F)F)cc3)c(=O)c3ccccc23)cc1, O=C(O)c1ccc(CSc2nc3cccnc3n2Cc2cccc(F)c2)cc1, CN(CC(=O)NCC(c1ccccc1)N1CCCC1)S(=O)(=O)c1ccc(Cl)cc1 (stereo not drawn), Cc1ccc(S(=O)(=O)N2CCC(C(=O)N3CCCCCCC3)CC2)cc1, C=CC[C@H](CC(=O)OC(C)(C)C)C(=O)OC[C@H]1CCCN1C(=O)[C@H](CC=C)CC(=O)N(CCO)Cc1ccccc1, CC[C@]12c3[nH]c4cc(CCC(=O)N(C)C)ccc4c3CCN1C(=O)[C@@H](CC(=O)NCC13CC4CC(CC(C4)C1)C3)C[C@@H]2C(=O)N1CCN(C(=O)C2CC2)CC1, O=C1CC(c2nnc(Cc3ccc(Cl)cc3)o2)CN1c1ccccc1 (stereo not drawn), O=C(NCC1(N2CCCCC2)CCCCC1)c1cccc(S(=O)(=O)Nc2ccccc2Cl)c1, CCOc1ccc(N(CC(=O)Nc2ccccc2F)S(=O)(=O)c2c(C)[nH]c(=O)[nH]c2=O)cc1

Activity change, negative = inhibition, inactive:
COc1ccccc1Nc1c2c(nc3ccc(NC(=O)/C=C/c4cc(OC)c(OC)c(OC)c4)cc13)CCCC2 4.54% [at 9.27 µM]
